Common to all, as to test: NCI-60 one-dose screen, 48 h (100 = growth as untreated, 0 = no growth, -100 = all killed)
The test system of one assay is HT29 colon. The conditions noted are these: 10 µM unless noted.
The test system of the next assay is SNB-75 CNS. The conditions noted are these: 10 µM unless noted.
For another assay, the system named is SNB-19 CNS. The conditions noted are these: 10 µM unless noted.
A further assay deals with U251 CNS. The conditions noted are these: 10 µM unless noted.
The next assay deals with PC-3 prostate. The following applies: 10 µM unless noted.
The test system of the next assay is SK-MEL-5 melanoma. The conditions noted are these: 10 µM unless noted.
The test system of another assay is UACC-62 melanoma. The following applies: 10 µM unless noted.
For a further assay, the system named is LOX IMVI melanoma. The conditions noted are these: 10 µM unless noted.
The subject of another assay is SK-MEL-28 melanoma. The conditions noted are these: 10 µM.
Another assay has as its system SK-MEL-2 melanoma. The following applies: 10 µM unless noted.
A further assay relates to EKVX NSCLC. The conditions noted are these: 10 µM unless noted.
A further assay deals with SN12C renal. The following applies: 10 µM unless noted.
The subject of another assay is UO-31 renal. The following applies: 10 µM unless noted.
A further assay has as its system TK-10 renal. The conditions noted are these: 10 µM unless noted.
The next assay deals with ACHN renal. The conditions noted are these: 10 µM unless noted.
The subject of another assay is CAKI-1 renal. The conditions noted are these: 10 µM unless noted.
The test system of a further assay is A498 renal. The conditions noted are these: 10 µM unless noted.
The subject of a further assay is CCRF-CEM leukemia. The conditions noted are these: 10 µM unless noted.
Another assay has as its system MOLT-4 leukemia. The following applies: 10 µM unless noted.
A further assay concerns SR leukemia. The conditions noted are these: 10 µM unless noted.

About 83,000 compounds went through this panel and 20% of them were active in at least one assay; those are over-represented in the sample as a whole.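 Plates (96-well) were seeded with cells, treated with compound at one concentration, and incubated for 48 hours before percent growth was determined.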 A number with no mark means an inactive call. Calls of active or inactive are those of the source. How the source made its calls: active means growth percent below 10; inactive means the rest.

As to `CNCCNc1nc2ccccc2c2c(=O)c3cc(F)ccc3sc12`, the growth was -30.9% (active) in the assay with HT29 colon; 47.4% in the assay with SNB-75 CNS; 69.1% in the assay with SNB-19 CNS; -53.3% (active) with U251 CNS; 34% in the assay with PC-3 prostate; 88.1% in the assay on SK-MEL-5 melanoma. For the same compound, the growth is 22.3% with UACC-62 melanoma; 17.7% with LOX IMVI melanoma; 84.6% with SK-MEL-28 melanoma; 85.2% with SK-MEL-2 melanoma; 71.9% in the assay with EKVX NSCLC; 67.2% with SN12C renal. Further, the growth in the assay with UO-31 renal was 41.3%; with TK-10 renal, 60.2%; in the assay on ACHN renal it was 37.3%; in the assay on CAKI-1 renal, 44%; with A498 renal it was 38.9%; with CCRF-CEM leukemia it was 15.5%. The figures for the growth in the assay on MOLT-4 leukemia and in the assay on SR leukemia were -18.9% (active) and 13.6%, respectively.

Turning to `Cc1c(-c2noc(-c3ccc([N+](=O)[O-])cc3)n2)no[n+]1[O-]`, the growth with HT29 colon was 105%; in the assay on SNB-75 CNS it was 89.8%; in the assay with SNB-19 CNS it was 99.8%; in the assay on U251 CNS, 99.8%; in the assay with PC-3 prostate it was 92.5%; in the assay on SK-MEL-5 melanoma it was 92.1%. Also, the growth with UACC-62 melanoma was 87.6%; in the assay on LOX IMVI melanoma, 97.7%; in the assay with SK-MEL-28 melanoma, 108%; in the assay with SK-MEL-2 melanoma it was 101%; with EKVX NSCLC, 65.2%; with SN12C renal it was 98.3%. Moreover, the growth was 78.4% with UO-31 renal; 153% in the assay on TK-10 renal; 89.2% with ACHN renal; 83.8% in the assay with CAKI-1 renal; 117% in the assay on A498 renal; 101% with CCRF-CEM leukemia. Moreover, the growth was 101% in the assay with MOLT-4 leukemia and 103% with SR leukemia.

For the compound `COc1cc2nc(NC3CCC3)nc(NC3CCN(C(C)C)CC3)c2cc1OC`, the growth in the assay on HT29 colon is 14.5%; in the assay with SNB-75 CNS, 46.8%; with SNB-19 CNS, 91%; with U251 CNS, 21.5%; in the assay with PC-3 prostate it was 58.9%; in the assay on SK-MEL-5 melanoma it was 14.5%. Moreover, the growth with UACC-62 melanoma is 83.5%; with LOX IMVI melanoma it was 42.9%; in the assay with SK-MEL-28 melanoma, 38.1%; with SK-MEL-2 melanoma, 91.5%; in the assay on EKVX NSCLC, 83.5%; with SN12C renal, 92.2%. Also, the growth with UO-31 renal was 80.6%; in the assay on TK-10 renal, 46.8%; in the assay on ACHN renal, 57.2%; with CAKI-1 renal, 92.2%; with A498 renal, 75.9%; in the assay with CCRF-CEM leukemia, 46.5%. In addition, the growth is 45.5% in the assay with MOLT-4 leukemia and 2.34% (active) in the assay with SR leukemia.

On to `COC(=O)/C(CCC=C(C)C)=C1\[C@@H](OC(C)=O)C[C@@]2(C)[C@H]1CC(=O)[C@H]1[C@@]3(C)CC[C@H](NCc4ccccc4)[C@@H](C)[C@@H]3CC[C@@]12C`, for which the growth with HT29 colon is 37.8%; in the assay with SNB-75 CNS, 83.2%; in the assay on SNB-19 CNS it was 95.7%; with U251 CNS it was 74%; in the assay with PC-3 prostate, 70.4%; in the assay with SK-MEL-5 melanoma, 89.6%. Moreover, the growth with UACC-62 melanoma was 86.7%; with LOX IMVI melanoma, 81.8%; in the assay on SK-MEL-28 melanoma, 96.7%; with SK-MEL-2 melanoma, 106%; in the assay on EKVX NSCLC it was 87.9%; with SN12C renal it was 87%. For the same compound, the growth is 69.9% in the assay with UO-31 renal; 111% in the assay on TK-10 renal; 99.3% in the assay with ACHN renal; 86.8% in the assay on CAKI-1 renal; 91.9% with A498 renal; 61.7% in the assay with MOLT-4 leukemia. For the same compound, the growth in the assay with SR leukemia is 1.93% (active).

Turning to `Cn1c2c(c(=O)[nH]c1=O)NC1=C(C(=O)c3ccccc31)C1(C=C(O)c3ccccc31)N2` (stereo not drawn), the growth in the assay on HT29 colon is 113%; in the assay with SNB-75 CNS, 92.1%; in the assay with SNB-19 CNS it was 114%; in the assay on U251 CNS, 103%; in the assay with PC-3 prostate it was 94.1%; with SK-MEL-5 melanoma it was 111%. For the same compound, the growth with UACC-62 melanoma is 116%; in the assay with LOX IMVI melanoma it was 94.1%; with SK-MEL-28 melanoma, 148%; in the assay on SK-MEL-2 melanoma, 107%; in the assay on EKVX NSCLC, 95.7%; in the assay on SN12C renal it was 108%. Further, the growth was 77.6% in the assay with UO-31 renal; 134% in the assay on TK-10 renal; 89.7% with ACHN renal; 86% in the assay with CAKI-1 renal; 143% in the assay on A498 renal; 107% with CCRF-CEM leukemia. Moreover, the growth was 121% in the assay with MOLT-4 leukemia and 47.6% in the assay on SR leukemia.

Consider `COc1cccc2cc(N(C)c3nc(C)nc4ccsc34)ccc12`, for which the growth is -10.3% (active) with HT29 colon; 36% in the assay with SNB-75 CNS; 24.1% in the assay with SNB-19 CNS; 11.7% in the assay with U251 CNS; 12.7% in the assay on PC-3 prostate; -63% (active) with SK-MEL-5 melanoma. The growth with UACC-62 melanoma was 43.4%; in the assay on LOX IMVI melanoma, 16.3%; in the assay with SK-MEL-28 melanoma, 58.9%; in the assay on SK-MEL-2 melanoma, 13.1%; in the assay on EKVX NSCLC it was 60.2%; in the assay on SN12C renal, 25.7%. The growth is 30.5% in the assay with UO-31 renal; 41.8% in the assay on TK-10 renal; 18.9% with ACHN renal; 21.5% in the assay on CAKI-1 renal; -9.74% (active) with A498 renal; 4.65% (active) in the assay on CCRF-CEM leukemia. The growth in the assay on SR leukemia was 2.36% (active).

For the compound `CCCCC1CCc2cccc3c(SCC(=O)N(C)c4ccc(Cl)cc4)cc[n+]1c23` (stereo not drawn), the growth with HT29 colon is 106%; in the assay with SNB-75 CNS, 109%; in the assay with SNB-19 CNS, 97.2%; with U251 CNS, 108%; with PC-3 prostate, 106%; with SK-MEL-5 melanoma, 102%. Besides, the growth was 96.3% with UACC-62 melanoma; 99.7% with LOX IMVI melanoma; 105% in the assay with SK-MEL-28 melanoma; 111% in the assay on SK-MEL-2 melanoma; 125% with EKVX NSCLC; 104% in the assay with SN12C renal. In addition, the growth was 103% with UO-31 renal; 109% with TK-10 renal; 105% with ACHN renal; 99.1% in the assay on CAKI-1 renal; 114% in the assay on A498 renal; 108% in the assay with CCRF-CEM leukemia. Moreover, the growth in the assay on MOLT-4 leukemia is 98.7%; with SR leukemia, 101%.

`COc1cc(/C=C2\CN(C)C/C(=C\c3cc(CN4CCOCC4)c(O)c(OC)c3)C2=O)cc(CN2CCOCC2)c1O`: the growth was 6.39% (active) with HT29 colon; 26.3% in the assay on SNB-75 CNS; 58.5% with SNB-19 CNS; 20.7% in the assay with U251 CNS; 60.8% with PC-3 prostate; 72.3% with SK-MEL-5 melanoma. Besides, the growth in the assay with UACC-62 melanoma is 35.8%; with LOX IMVI melanoma, 11.7%; in the assay on SK-MEL-28 melanoma, 77.3%; with SK-MEL-2 melanoma, 72.2%; in the assay with EKVX NSCLC, 80.6%; in the assay on SN12C renal, 35%. Also, the growth in the assay with UO-31 renal was 76.6%; in the assay on TK-10 renal, 91.9%; in the assay on ACHN renal it was 47.5%; in the assay on CAKI-1 renal it was 82.7%; in the assay on A498 renal it was 81.8%; in the assay with CCRF-CEM leukemia, 32.1%. The growth in the assay with MOLT-4 leukemia is 30%; in the assay on SR leukemia, 32.6%.

Source of the values: PubChem BioAssay (NCI).
